Sampled rows, rich in hits. Any-hit rate of the full collection: about 19%.
TDP1 cell CPT: qHTS for Inhibitors of human tyrosyl-DNA phosphodiesterase 1 (TDP1): qHTS in cells in presence of CPT. chicken DT40 Tdp1-/-;hTDP1 cells + 20 nM CPT, ATP luminescence, 48 h. Potency, µM (series often up to 46.2 µM), for the others: at the highest dose activity change, negative = growth inhibition, usual class: inhibitors. actives 12% (n = 420,000). AID 686979, 2013; note: nearly all actives have a fitted effect of over 55% in size
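Cell growth measured by CellTiter-Glo luminescence after a minimum 48 h, 37 C compound exposure with 20 nM CPT in Tdp1-knockout DT40 cells stably expressing hTDP1, seeded 400/well; qHTS titration format.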
KB-V1 cytotox: qHTS assay for MDR1-selective chemotherapeutics: Primary screen using the drug-selected MDR subline cells KB-V1; KB-V1 MDR cells viability, CellTiter-Glo, 72 h; Potency, µM (highest dose often 46.1 µM), usual class: cytotoxic; actives 3.4% (n = 400,000); note: nearly all actives have a fitted effect of over 60% in size
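Cells of the MDR subline KB-V1 are plated, dosed with compound at multiple concentrations, and incubated 72 h at 37 degrees C; CellTiter-Glo is then added and luminescence read after 10 min.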
HT1080-NT tox: qHTS for induction of synthetic lethality in tumor cells producing 2HG: qHTS for the HT-1080-NT fibrosarcoma cell line; Potency, µM (doses to about 46.1 µM), for the others: top-dose activity, negative = less viability, hits mostly cytotoxic; HT-1080-NT fibrosarcoma viability, CellTiter-Glo ATP luminescence, 48 h; actives 1.6% (n = 360,000);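 note: NT is the 2HG producing partner of a matched IDH1 knockdown line; 0% = DMSO-treated cells and -100% = media-only wells without cells; nearly all actives have a fitted effect of over 55% in size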
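HT-1080-NT fibrosarcoma cells (2HG-overproducing), 750 cells/well in RPMI with 5% FBS, dosed after 2 h and incubated 48 h at 37C. CellTiter-Glo luminescence normalized to DMSO and no-cell wells; concentration-response curves fitted and classed.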
DT40 TDP1 no CPT: qHTS for Inhibitors of human tyrosyl-DNA phosphodiesterase 1 (TDP1): qHTS in cells in absence of CPT; DT40 Tdp1-/- hTDP1 cells, no CPT, ATP luminescence, 48 h; Potency, µM (titrated, usually from 46.2 µM), without a hit: top-dose activity change, negative = growth inhibition, actives largely listed as inhibitors; actives 15% (n = 420,000); note: nearly all actives have a fitted effect of over 55% in size
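Readout: luminescence from CellTiter-Glo after 30 min in the dark at RT. Cells: DT40 Tdp1-/- with stable hTDP1, 400/well. Exposure: compounds alone, ≥48 hr, 37 °C.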
HT1080 IDH1KD tx: qHTS for induction of synthetic lethality in tumor cells producing 2HG: qHTS for the HT-1080-IDH1KD cell line | HT-1080 IDH1 knockdown viability, ATP luminescence, 48 h | Potency, µM (highest dose often 46.1 µM), inactives show at the top dose activity, negative = toxicity, most hits filed as cytotoxic | actives 2% (n = 360,000) | AID 686971, 2013;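 note: 0% = DMSO wells and -100% = cell-free medium wells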
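Viability of IDH1-knockdown HT-1080 fibrosarcoma cells was assessed by CellTiter-Glo after 48 h at 37 °C with titrated compound; concentration-effect curves were classified by fit quality and response size.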
KB-3-1 tox: qHTS assay for MDR1-selective chemotherapeutics: Primary screen using the parental adenocarcinoma cell KB-3-1; actives 1.4% (n = 400,000); KB-3-1 viability, CellTiter-Glo ATP luminescence, 72 h; Potency, µM (titrated, usually from 46.1 µM), hits mostly cytotoxic; AID 1347075, 2019; note: nearly all actives have a fitted effect of over 60% in size
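Cytotoxicity measured as CellTiter-Glo luminescence after 72 h at 37 C. Compound titrations were pinned onto drug-naive KB-3-1 parental adenocarcinoma cells grown in DMEM with 10% FBS, and normalized data fitted to concentration-response curves.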
An asterisk follows results filed as active; i = inactive; ? = inconclusive; nt = no result shown; [ ] = remark or other dose. Calls come from the whole dose curve; as a rule, active = well fitted curve in the direction sought with a large enough effect; inconclusive = small, poorly fitted or top-dose-only effect, or another doubt; inactive = no such curve, though single readings can be large; an effect the other way counts as inactive or inconclusive. Unless noted, % is set by controls: 0 for no effect and ±100 for the full control effect; potency is the fitted concentration of half-maximal effect.

SMILES | TDP1 cell CPT | KB-V1 cytotox | HT1080-NT tox | DT40 TDP1 no CPT | HT1080 IDH1KD tx | KB-3-1 tox
CCN1C(=O)C2(c3ccccc31)c1c(oc3ccc(F)cc3c1=O)C(=O)N2CCCOC (configuration not stated) | ? | i | nt | -7.8% | nt | i
COc1ccc(CNCc2c(C(=O)O)n(Cc3ccc(F)cc3)c3cc(C)ccc23)cc1OC | 20.6µM* | i | nt | 23.1µM* | nt | ?
COc1ccc2[nH]c(=O)c(CN(Cc3cccs3)Cc3nnnn3C(C)(C)C)cc2c1 | ? | ? | -13.2% | 23.1µM* | ? | i
S=C(Nc1ccccc1)Nc1nc2ccccc2n1CCOc1ccc(Cl)cc1 | 20.6µM* | i | ? | 16.4µM* | ? | i
COc1ccc(S(=O)(=O)N(Cc2cccs2)C2CCCC2)cc1 | 18.4µM* | i | -10.3% | 11.6µM* | -8.9% | ?
CCOC(=O)C1(C)CCN1C(=O)c1ccc(OC)c(C(F)(F)F)c1 (configuration not stated) | ? | i | 9.6% | ? | 1.7% | i
Cc1[nH]c2ccccc2c1C(=O)CN1CCC2(CC1)OCCO2 | -11.7% | i | 3.9% | -26.4% | -0.4% | i
C[C@H](NC(=O)C1CCN(S(=O)(=O)c2ccccc2)CC1)C(=O)NCc1ccncc1 | -9.9% | i | -0.2% | 0.1% | 9.8% | i
CN1/C(=C/c2cccc[n+]2C)Sc2ccccc21 | 0.581µM* | i | ? | 0.326µM* | ? | 1.46µM*
CC(C)CCNC(=O)c1ccc(Cn2c(=O)c3cccn3c3cccnc32)cc1 | ? | nt | nt | 0.517µM* | nt | nt
CC(=O)Nc1ccc(C(=O)Nc2ccc(S(=O)(=O)N3CCCCC3)cc2)cc1 | -28.7% | i | 7.2% | -23.9% | -19.5% | i
CCN(CC)CCn1c2ccc(F)cc2c2nc(C)sc21 | -12.7% | i | -5.6% | -28.0% | -26.8% | i
CCN(CC)S(=O)(=O)c1ccc(N2CCOCC2)c(NC(=O)Cc2ccc(Cl)cc2)c1 | ? | ? | -11.1% | ? | -16.6% | i
CC(=O)N1CCC(=NNC(=O)c2cc3ccccc3cc2O)CC1 | -23.6% | ? | -2.4% | ? | 2.0% | i
Cc1nc2ccccn2c1C(=O)N/N=C/c1ccc([N+](=O)[O-])o1 | 2.91µM* | ? | -16.6% | 5.8µM* | -6.7% | i
O=C(Cn1cc(SCc2ccc(C(F)(F)F)cc2)c2ccccc21)N1CCCCC1 | ? | nt | nt | 23.1µM* | nt | nt
Cc1ccc(NC(=O)COc2ccc3oc4c(c3c2)CCCC4)c(C)c1 | ? | ? | nt | ? | nt | i
CC(C)n1ncc2c(C(=O)N3CCN(S(=O)(=O)c4cccc(F)c4)CC3)cc(C3CC3)nc21 | -1.1% | i | -3.6% | 13.5% | 10.2% | i
O=C1CSC(=S)N1Cc1cccnc1 | 4.61µM* | 2.91µM* | ? | 4.61µM* | ? | 4.61µM*
COc1ccc(CNC(=O)CN(Cc2ccc(Cl)cc2)S(=O)(=O)c2ccccc2)cc1 | ? | ? | 0.0%[9.24 µM] | ? | ? | ?
Cn1nnnc1Sc1ncnc2scc(Br)c12 | nt | i | nt | nt | nt | i
CCC(c1nc2ccccc2[nH]1)N(Cc1cccnc1)C(=O)c1cc(-c2ccccc2)on1 (configuration not stated) | ? | i | 0.1% | 18.4µM* | -0.6% | i
Cc1ccc(CN2CCC(c3cc(-c4ccc(Cl)cc4)n[nH]3)CC2)cc1 | 16.4µM* | ? | -0.3% | 14.6µM* | ? | ?
Cc1occc1C(=O)Nc1nnc(C(F)(F)F)s1 | -18.2% | i | -20.9% | -23.2% | 7.7% | i
COc1ccc(C(C)(C)C)cc1NC(=O)Cn1cnnn1 | 0.6% | i | 3.5% | -1.6% | 11.9% | i
SMILES | TDP1 cell CPT | KB-V1 cytotox | HT1080-NT tox | DT40 TDP1 no CPT | HT1080 IDH1KD tx | KB-3-1 tox
CCn1ccc2c(OCC(=O)NCc3ccccc3)cccc2c1=O | -7.6% | i | nt | ? | nt | i
Cc1cccc(OCc2n[nH]c(=S)n2C2CCCCC2)c1 | 23.1µM* | i | ? | ? | ? | i
COc1cccc(-c2nc3nc(C)cc(C)n3c2Nc2c(C)cccc2C)c1 | ? | ? | -9.7% | ? | -3.1% | ?
Cc1ccc(C)n1-c1ccc(C(=O)NC2CCN(Cc3ccccc3)CC2)cc1 | ? | 2.31µM* | 0.2% | 20.6µM* | -11.2% | ?
Cc1nc(C(=O)Nc2cc(Cl)ccc2Cl)nn1-c1cc(OC(C)C)c(Cl)cc1Cl | 16.4µM* | 14.6µM* | ? | 11.6µM* | 0.8% | i
Cc1cccc2nc(COc3ccc4ccccc4c3Br)cn12 | ? | ? | -17.8% | 23.1µM* | -9.6% | ?
COc1ccccc1Nc1ncnc2c1cnn2-c1cccc(C)c1 | ? | i | -0.3% | ? | -9.1% | i
COc1ccc(OC)c(C2C(C(=O)c3ccccc3)=C(C)Nc3nc4ccccc4n32)c1 (configuration not stated) | -22.5% | i | -2.4% | ? | 4.9% | i
C(=C\c1ccnc2ccccc12)/c1ccc(N2CCN(c3ccc(/C=C/c4ccnc5ccccc45)cc3)CC2)cc1 | 5.01µM* | i | nt | 6.31µM* | nt | ?
CN1CCN(C(c2cccc(Cl)c2)c2ccccc2Cl)CC1 (configuration not stated) | ? | i | -13.4% | ? | -20.2% | ?
CCOC(=O)Nc1c(O)ccc2oc(C)c(-c3ccccc3)c12 | ? | i | -3.6% | ? | -6.7% | i
C/C(CCc1ccccc1)=N\NC(=S)NCCc1ccccc1 | ? | ? | -1.1% | 13µM* | -3.3% | i
C/C=C/c1cccc(-c2nc(C(=O)NC3CCCC3)cc3c2[C@@H](CCO)N(S(=O)C(C)(C)C)C3)c1 (some centres not stated) | 25.9µM* | i | -12.8% | 18.4µM* | 1.9% | i
Cc1cccc(NC(=O)CCc2nc3sc4c(c3c(=O)[nH]2)CCCC4)n1 | ? | i | -10.0% | 18.4µM* | -27.8% | i

Bioassay records as filed in PubChem.
